Data published in PubChem BioAssay AID493240 (Broad Institute, 2011).
Screen size: about 1,300 compounds; about 270 (21%) were called active. The rule behind the calls is not given here. Not all results are given here. Where a call stands in place of a potency, no number is given. Potency and affinity values are given separately.

Experiment: cytotoxicity in parental SK-MEL-5 melanoma cells – cell-based, CellTiter-Glo, cherry-picked, set 3, orthogonal assay for MITF inhibitor project, dose response (AID 493240)
Conditions: SK-MEL-5 viability, ATP luminescence (CellTiter-Glo), 24 h; series mostly up to 35 µM

Row | Structure (SMILES) | outcome
1 | CCC(=O)NC(c1ccccc1OC)c1ccc2cccnc2c1O (stereo unspecified) | inactive
2 | Cc1ccc(C(=O)c2no[n+]([O-])c2C(=O)c2ccc(C)cc2)cc1 | inactive
3 | Cc1ccc(NC(=O)C2CCN(S(=O)(=O)c3c(C)noc3/C=C/c3ccco3)CC2)nc1 | inactive
4 | Cc1[nH]nc(Nc2ccc(Br)cc2)c1[N+](=O)[O-] | inactive
5 | CC(C)(C)c1ccc(-c2noc(CCC(=O)NCC3CCCO3)n2)cc1 (stereo unspecified) | inactive
6 | Cn1cccc1-c1cc(C(=O)N/N=C/c2cc(Br)ccc2O)[nH]n1 | inactive
7 | Oc1ccccc1/C=N/Nc1cccc2cccnc12 | inactive
8 | O=C(N/N=C/c1cc(Br)ccc1O)c1ccncc1 | inactive
9 | O=C(CCCCC(=O)NN=Cc1ccccc1O)NN=Cc1ccccc1O | inactive
10 | COc1ccc(C(=O)NCCSc2ccccc2C)cc1 | inactive
11 | CCOc1ccc(NC(=O)c2ccccn2)cc1 | inactive
12 | CC(C)N=C(NS(=O)(=O)c1ccccc1)C(Cl)(Cl)Cl | inactive
13 | O=C(Cn1cnc2ccccc2c1=O)Nc1ccc2c(c1)OCCO2 | inactive
14 | Cc1nn(C)cc1/C=C/C(=O)c1cccs1 | inactive
15 | Cc1ccn2c(Nc3ccccc3)c(-c3ccccn3)nc2c1 | inactive
16 | O=[N+]([O-])c1cc(C(F)(F)F)ccc1NCCc1ccccn1 | inactive
17 | COc1ccc(COC(=O)c2n[nH]c3ccccc23)cc1F | inactive
18 | Cc1cc(Br)ccc1OCc1nc(-c2cccnc2)no1 | inactive
19 | O=C(NC1CCCCCC1)c1cc2ccccc2oc1=O | inactive
20 | CCOC(=O)c1cc([N+](=O)[O-])c([N+](=O)[O-])cc1NC(C)=O | inactive
21 | N/C(CS(=O)(=O)c1ccccn1)=N\OC(=O)c1ccccc1Cl | inactive
22 | N/C(=N\OC(=O)c1ccccc1)c1ccccn1 | inactive
23 | O=C(Nc1ccc2c(c1)OCCO2)c1ccoc1 | inactive
24 | COc1ccccc1NC(=O)c1cnc(SCC(=O)NCC2CCCO2)n(C)c1=O (stereo unspecified) | inactive

Row | Structure (SMILES) | outcome
25 | COc1ccc(Cn2c(-c3ccc(C)cc3)c[n+]3ccccc23)cc1 | inactive
26 | COc1ccc2oc(=O)c(C(=O)Nc3ccccc3C)cc2c1 | inactive
27 | CCC[n+]1c(C)sc2c3c(ccc21)CCCC3 | inactive
28 | O=C(Nc1ccccc1)C1Cc2ccccc2CN1C(=O)c1ccco1 (stereo unspecified) | inactive
29 | Cc1ccc(OCCNCc2ccccc2)c(C)c1 | inactive
30 | Cc1cc(Cl)ccc1NC(=O)c1ccc2c(c1)OCO2 | inactive
31 | CN(C)c1ccc(/C=C(\C#N)c2ccccn2)cc1 | inactive
32 | O=C1NC2c3c(I)sc(I)c3C(=O)C2O1 (stereo unspecified) | inactive
33 | C/C(=N\Nc1cc(N2CCOCC2)ncn1)c1ccccc1 | inactive
34 | O=C(Nc1ccccc1N1CCN(C(=O)c2ccccc2)CC1)c1ccc([N+](=O)[O-])o1 | inactive
35 | COc1ccccc1N1CCN(/N=C/c2cccc(Cl)c2)CC1 | inactive
36 | O=C(CS(=O)c1ccc(C(F)(F)F)cc1[N+](=O)[O-])Oc1ccccc1 (stereo unspecified) | inactive
37 | O=C(/C=C\c1ccccc1)NCC(=O)N/N=C/c1ccc(O)cc1O | inactive
38 | CCOC(=O)/C=c1/s/c(=C/c2ccc3cc(OC)ccc3c2)c(=O)n1CC(=O)NCC1CCCO1 (stereo unspecified) | inactive
39 | CC(C)(C)C(=O)/C(=C/c1ccncc1)n1cncn1 | inactive
40 | c1ccc(OCc2nn3c(-c4ccccn4)nnc3s2)cc1 | inactive
41 | O=C(N/N=C/c1ccccc1Cl)c1n[nH]c2c1CCCC2 | inactive
42 | N#Cc1cnn2cc(CCN3CCOCC3)c(-c3ccc(F)cc3)nc12 | inactive
43 | CCCCC(=O)N/C(N)=N/c1nc2ccccc2o1 | inactive
44 | C=CCn1cccc(C(=O)Nc2ccc(C)c(Cl)c2)c1=O | inactive
45 | N#C/C(C(=O)c1ccccc1)=C1/CCCCCN1 | inactive
46 | Cc1ccc2cc(NC(=O)Cc3ccccc3)ccc2n1 | inactive
47 | Cc1cccc(/C=C2/Sc3ccc(C(=O)NCCN4CCCC4)cc3NC2=O)c1 | inactive
48 | COc1ccc(/C=C2\Sc3ccc(C(=O)NCCN4CCCCCC4)cc3N(C)C2=O)cc1 | inactive

Row | Structure (SMILES) | outcome
49 | CCN1CCCC1CNC(=O)c1ccc2c(c1)NC(=O)/C(=C\c1ccc(OC)c(OC)c1)S2 (stereo unspecified) | inactive
50 | COc1cccc(/C=C2/Sc3ccc(C(=O)NCCN4CCCC4)cc3NC2=O)c1 | inactive
51 | CCN1CCN(CCCNC(=O)c2ccc3c(Cl)c4c(nc3c2)CCCC4)CC1 | inactive
52 | CC1(C)CC(=O)c2cnc(N3CCc4ccccc43)nc2C1 | inactive
53 | CC1=C/C(=N\NC(=S)Nc2cccnc2)CC(C)(C)C1 | inactive
54 | CC(C)(C)NC(=O)CCN(/N=C/c1ccc([N+](=O)[O-])o1)C1=NS(=O)(=O)c2ccccc21 | inactive
55 | O=C1CCC2S/C(=C/Nc3ccc(C(F)(F)F)cc3)C(=O)N12 (stereo unspecified) | inactive
56 | Nc1nc2n[nH]nc2c(=O)[nH]1 | inactive
57 | CN1CCN(c2ccc(NC(=S)NC(=O)c3cccc4ccccc34)cc2)CC1 | inactive
58 | CCOc1ccc(-n2c(O)c(/C=N/Nc3nc(C)cc(C)n3)c3ccccc3c2=O)cc1 | inactive
59 | O=C1N=C(N2CCOCC2)S/C1=C\C=C/c1ccccc1 | inactive
60 | O=C(c1ccc(F)cc1)N1CCC(c2ccccc2)C1 (stereo unspecified) | inactive
61 | COc1ccc2c(c1OC)C(=O)N(c1ccc(C)cc1)C2 | inactive
62 | Cc1cnc(NC(=O)c2nn(C)cc2[N+](=O)[O-])s1 | inactive
63 | Cn1cc([N+](=O)[O-])c(C(=O)Nc2cc(Oc3ccccc3)cc([N+](=O)[O-])c2)n1 | inactive
64 | Cc1ccc(-n2nnnc2CNC(=O)c2ccc([N+](=O)[O-])o2)cc1C | inactive
65 | CCc1cc(C=NC2CCCCC2)c(O)s1 | inactive
66 | Cc1ccc(-n2[nH]c(=O)c(-c3ccccn3)c2C)cc1 | inactive
67 | O=C(Nc1ccc(Br)cc1)c1ccc2c(c1)OCO2 | inactive
68 | O=C(CSc1nc2ccccc2[nH]1)c1ccc2c(c1)OCO2 | inactive
69 | CCc1ccc(-c2cc(C(=O)Nn3cnnc3)c3ccccc3n2)cc1 | inactive
70 | CCc1ccccc1NC(=O)CN(C)C(=O)Cn1ncc(Cl)c(Cl)c1=O | inactive
71 | CCOC(=O)c1[nH]cnc1N=Nc1c(O)ccc2ccccc12 | inactive
72 | O=[N+]([O-])c1ccc(/C=N/N=C/c2ccc([N+](=O)[O-])o2)o1 | inactive

Row | Structure (SMILES) | outcome
73 | O=C(N/N=C/c1ccc([N+](=O)[O-])o1)c1ccccc1-n1cccc1 | inactive
74 | O=C(N/N=C/c1ccc([N+](=O)[O-])o1)c1sc2ccccc2c1Cl | inactive
75 | O=C(Cn1ncc(Cl)c(Cl)c1=O)N1CCOCC1 | inactive
76 | O=[N+]([O-])c1ccc(/C=N/Nc2ccnc3cc(Cl)ccc23)o1 | inactive
77 | COc1cccc(NC(=O)Nc2cccc(C(=O)O)c2)c1 | inactive
78 | COc1cc(OC)cc(C(=O)Nc2ccc3c(c2)OCCO3)c1 | inactive
79 | C/C(=N/N=C(/C)c1cccs1)c1cccs1 | inactive
80 | O=C(Nc1nc(-c2ccccn2)cs1)c1ccccc1-n1cnnn1 | inactive
81 | COc1ccc(Br)cc1C(C[N+](=O)[O-])c1c(N)n(C)c(=O)n(C)c1=O (stereo unspecified) | inactive
82 | O=C(CCC1CCCN(C(=O)c2cc3ccccc3o2)C1)NCc1ccc(F)c(F)c1 (stereo unspecified) | inactive
83 | CCOC(=O)c1sc(NC(=O)Nc2ccc(Cl)cc2)nc1C | inactive
84 | O=C(NC1CCCCC1)c1cc2cc(Br)ccc2o1 | inactive
85 | C=CCOc1ccc(/C=C/C(C)=N\O)cc1 | inactive
86 | Cc1cc(C)c(C#N)c(SCc2nnc(-c3ccccc3)o2)n1 | inactive
87 | COc1ccc2nc(C)cc(SCC(=O)N/N=C/c3ccc(O)cc3O)c2c1 | inactive
88 | O=C(CNC(=O)c1ccc(Br)cc1)c1ccccc1 | inactive
89 | Nc1ccc(Oc2cccc(Oc3ccc(N)cc3)c2)cc1 | inactive
90 | O=C(Nc1cc(-c2nc3ncccc3o2)ccc1Cl)c1ccc([N+](=O)[O-])o1 | inactive
91 | COc1ccc(C[C@H]2CN3C(=NC[C@@H]3C(C)C)N2CCNC(=O)c2ccc(C)c(Br)c2)cc1 | inactive
92 | CCOc1ccc(C(=O)Nc2cccc(C(=O)O)c2C)cc1Cl | inactive
93 | COc1cccc(C(=O)Oc2c(CN3CCOCC3)cc(Cl)c3cccnc23)c1 | inactive
94 | O=C(N/N=C/c1ccc([N+](=O)[O-])s1)c1ccccc1 | inactive
95 | Cc1onc(-c2ccccc2)c1C(=O)N/N=C/c1ccc([N+](=O)[O-])s1 | inactive
96 | CCOc1ccc(NC(=O)CCC(=O)N/N=C/c2ccc([N+](=O)[O-])s2)cc1 | inactive

Row | Structure (SMILES) | outcome
97 | Cc1ccccc1C(=O)N/N=C/c1ccc([N+](=O)[O-])s1 | inactive
98 | O=C(CNC(=O)c1cccc(F)c1)N/N=C/c1ccc([N+](=O)[O-])s1 | inactive
99 | O=C(N/N=C/c1ccc([N+](=O)[O-])s1)c1ccccc1Br | inactive
100 | O=C(N/N=C/c1ccc([N+](=O)[O-])s1)c1cccc(Br)c1 | inactive
101 | CC(=O)c1ccc(S(=O)(=O)N2CCN(C(=O)/C=C/c3ccc4ccccc4n3)CC2)cc1 | inactive
102 | CN(C)c1ccc(/C=N/N2CCN(c3ccccn3)CC2)cc1 | inactive
103 | CC(=O)Nc1nc(C)c(-c2csc(Nc3cccc(C(C)=O)c3)n2)s1 | inactive
104 | O=C(O)c1ccccc1C(=O)Nc1ccc(Oc2cccc3ccccc23)cc1 | inactive
105 | O=C(Nc1ccc(N2CCOCC2)c(Cl)c1)c1cccc(F)c1 | inactive
106 | O=C(Cc1ccccc1)NCC(=O)N/N=C/c1ccc([N+](=O)[O-])s1 | inactive
107 | O=C(CNC(=O)c1ccccc1)N/N=C/c1ccc([N+](=O)[O-])s1 | inactive
108 | CCCN1C(=O)c2ccc(C(=O)Nc3cc(C)ccc3O)cc2C1=O | inactive
109 | Cc1cc(C)c2c(N)c(C(=O)N/N=C/c3ccccc3)sc2n1 | inactive
110 | Cc1c(Cl)c([N+](=O)[O-])nn1Cc1ccc(C(=O)N/N=C\c2cc(Cl)ccc2O)o1 | inactive
111 | COc1ccc(NS(=O)(=O)c2cc(NC(=O)CNC(=O)c3cccc(OC)c3)ccc2C)cc1 | inactive
112 | O=C(CSc1nnnn1-c1ccc(O)cc1)Nc1cccc(S(=O)(=O)N2CCCC2)c1 | inactive
113 | O=C(Nc1cccc(S(=O)(=O)N2CCCCC2)c1)c1ccc([N+](=O)[O-])o1 | inactive
114 | O=C(N/N=C\c1cc(Cl)ccc1O)c1ccc(S(=O)(=O)N2CCCCC2)cc1 | inactive
115 | O=C(CCl)Nc1cccc(S(=O)(=O)NC2=NCCCCC2)c1 | inactive
116 | O=C(Nc1ccc(S(=O)(=O)N2CCCCCC2)cc1)c1[nH]ncc1[N+](=O)[O-] | inactive
